Results reported in PubChem BioAssay AID1159580 (chemical genetic matrix, 2015).
The campaign covered roughly 5,500 compounds. About 2,000 (36%) were called active. About 18% were inconclusive and are not listed. Cut-off read from the data, not from the text of the source: active = normalized growth mostly below about 0.91 (no sharp cut-off); inconclusive = no clear call, values can overlap the other calls; inactive = mostly above about 0.92. Some of the results follow.

Experiment: chemical genetic growth profiling, strain panel (AID 1159580);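 note: tested at 20 µM; growth read once vehicle control cultures reached saturation at 30 °C; 1 = growth at the plate median or of vehicle wells; lower values mean less growth of the strain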
Conditions: growth OD
[1] = S. cerevisiae deletion strains, locus YAL013W, strain DEP1, active compounds read low
[2] = S. cerevisiae deletion strains, locus YBR229C, strain ROT2, active compounds read low
[3] = S. cerevisiae deletion strains, locus YDL101C, strain DUN1, active compounds read low
[4] = S. cerevisiae deletion strains, locus YDL134C, strain PPH21, active compounds read low
[5] = S. cerevisiae deletion strains, locus YDR150W, strain NUM1, active compounds read low
[6] = S. cerevisiae deletion strains, locus YEL061C, strain CIN8, active compounds read low
[7] = S. cerevisiae deletion strains, locus YGR078C, strain PAC10, active compounds read low
[8] = S. cerevisiae deletion strains, locus YHR030C, strain SLT2, active compounds read low
[9] = S. cerevisiae deletion strains, locus YHR087W, strain rtc3, active compounds read low
[10] = S. cerevisiae deletion strains, locus YJL187C, strain SWE1, active compounds read low
[11] = S. cerevisiae deletion strains, locus YJR043C, strain POL32, active compounds read low
[12] = S. cerevisiae deletion strains, locus YJR075W, strain HOC1, active compounds read low
[13] = S. cerevisiae deletion strains, locus YLR039C, strain RIC1, active compounds read low
[14] = S. cerevisiae deletion strains, locus YLR058C, strain SHM2 (second series), active compounds read low
[15] = S. cerevisiae deletion strains, locus YLR085C, strain ARP6, active compounds read low
[16] = S. cerevisiae deletion strains, locus YLR262C, strain YPT6, active compounds read low
[17] = S. cerevisiae deletion strains, locus YML094W, strain GIM5, active compounds read low
[18] = S. cerevisiae deletion strains, locus YMR219W, strain ESC1, active compounds read low
[19] = S. cerevisiae deletion strains, locus YMR263W, strain SAP30, active compounds read low
[20] = S. cerevisiae deletion strains, locus YMR307W, strain GAS1, active compounds read low
[21] = S. cerevisiae deletion strains, locus YNL153C, strain GIM3, active compounds read low
[22] = S. cerevisiae deletion strains, locus YNL298W, strain CLA4 (second series), active compounds read low
[23] = S. cerevisiae deletion strains, locus YNL322C, strain KRE1, active compounds read low
[24] = S. cerevisiae deletion strains, locus YNR030W, strain Alg12, active compounds read low
[25] = S. cerevisiae deletion strains, locus YPL055C, strain LGE1, active compounds read low
[26] = S. cerevisiae deletion strains, locus YPL241C, strain CIN2, active compounds read low
[27] = S. cerevisiae deletion strains, locus YPR135W, strain CTF4, active compounds read low

Measured: normalized growth

CCCc1ccc(/C(C)=N\O)cc1
inactive: [1] 0.939 | [3] 0.955 | [4] 0.965 | [5] 0.858 | [7] 0.93 | [8] 0.778 | [11] 0.949 | [16] 0.834 | [17] 0.947 | [19] 0.963 | [20] 1.18 | [21] 0.946 | [22] 0.94 | [24] 0.96 | S. cerevisiae deletion strains, locus YOL006C, strain TOP1, active compounds read low 0.945 | [25] 0.848 | [26] 0.949
active: [2] 0.921 | [6] 0.902 | [9] 0.909 | [10] 0.926 | [12] 0.816 | [13] 0.777 | [14] 0.92 | [15] 0.756 | [18] 0.932 | [23] 0.919 | [27] 0.518

CCCc1ccc(-c2nc(-c3ccc(C)cc3)no2)cc1
inactive: [1] 0.999 | [2] 0.994 | [3] 0.971 | [5] 1.01 | [6] 1.01 | [7] 0.973 | [8] 1 | [9] 0.984 | [10] 0.978 | [11] 0.991 | [12] 0.95 | [13] 1.09 | [14] 0.995 | [15] 1.02 | [16] 1.04 | [17] 0.988 | [18] 0.992 | [19] 0.994 | [20] 1.04 | [21] 0.965 | [22] 0.987 | [23] 0.989 | [24] 0.973 | [25] 0.975 | [26] 0.941 | [27] 1.06 | S. cerevisiae strains, strain wild type, active compounds read low 1.01

C/C(=N/O)c1ccc2c(c1)C(C)(C)CCC2(C)C
inactive: [1] 1.01 | [2] 0.987 | S. cerevisiae deletion strains, locus YCL061C, strain MRC1, active compounds read low 0.964 | [3] 1.01 | [4] 0.99 | [5] 0.985 | [6] 0.995 | [7] 0.981 | [8] 0.984 | [9] 0.977 | [10] 0.976 | [11] 0.989 | [12] 0.954 | [13] 0.847 | [14] 0.985 | [15] 0.963 | [16] 0.939 | [17] 0.992 | [18] 0.991 | [19] 0.979 | [20] 0.92 | [21] 0.967 | [22] 0.962 | [23] 0.995 | [24] 0.958 | [25] 0.996 | [26] 0.953 | [27] 0.915
